PubChem BioAssay (NCATS)
Results filed as inconclusive are left out. Active and inactive are the calls of the source. The call rests on the fitted dose curve; in most records, active means well fitted curve in the direction sought with a large enough effect; inconclusive means small, poorly fitted or top-dose-only effect, or another doubt; inactive means no such curve, though single readings can be large; an effect the other way counts as inactive or inconclusive.

What was measured:
[1] = target: Rap guanine nucleotide exchange factor 3 (Homo sapiens) (UniProt O95398); assay: Confirmatory qHTS for agonist of cAMP-regulated guanine nucleotide exchange factor 3 (EPAC1) (AID 1645881);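 further: EPAC1 catalysed release of BODIPY-GDP from Rap1B seen as fluorescence loss; 100% = effect of cAMP agonist control; nearly all actives have a fitted effect of over 75% in size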
Chain of Rap guanine nucleotide exchange factor 3 (Homo sapiens) (O95398 whole entry, looked up): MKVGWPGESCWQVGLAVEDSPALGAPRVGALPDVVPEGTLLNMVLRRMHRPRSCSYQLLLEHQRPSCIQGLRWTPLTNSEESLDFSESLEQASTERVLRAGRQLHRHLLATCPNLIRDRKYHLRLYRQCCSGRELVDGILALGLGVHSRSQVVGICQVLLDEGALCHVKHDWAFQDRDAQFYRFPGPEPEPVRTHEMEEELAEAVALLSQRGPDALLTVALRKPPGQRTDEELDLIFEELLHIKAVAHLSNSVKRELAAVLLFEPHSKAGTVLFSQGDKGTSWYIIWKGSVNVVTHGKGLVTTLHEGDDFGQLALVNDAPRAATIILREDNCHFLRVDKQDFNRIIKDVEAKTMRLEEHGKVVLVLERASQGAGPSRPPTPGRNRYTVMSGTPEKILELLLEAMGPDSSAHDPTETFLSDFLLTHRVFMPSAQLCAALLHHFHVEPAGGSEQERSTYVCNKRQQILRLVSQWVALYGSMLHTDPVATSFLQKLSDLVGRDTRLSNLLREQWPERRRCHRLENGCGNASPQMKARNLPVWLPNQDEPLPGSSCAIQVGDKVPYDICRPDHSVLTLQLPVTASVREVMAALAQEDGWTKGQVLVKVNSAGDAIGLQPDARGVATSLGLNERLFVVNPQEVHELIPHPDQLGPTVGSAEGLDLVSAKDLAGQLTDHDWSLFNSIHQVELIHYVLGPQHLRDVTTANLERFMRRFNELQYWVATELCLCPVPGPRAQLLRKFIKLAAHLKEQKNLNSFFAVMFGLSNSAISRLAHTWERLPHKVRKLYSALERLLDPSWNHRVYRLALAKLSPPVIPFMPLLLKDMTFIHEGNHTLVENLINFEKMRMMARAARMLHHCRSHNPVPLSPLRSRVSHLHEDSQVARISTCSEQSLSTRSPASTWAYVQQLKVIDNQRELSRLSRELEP

[2] = target: Rap guanine nucleotide exchange factor 4 (Homo sapiens) (UniProt Q8WZA2); assay: Confirmatory qHTS for agonist of cAMP-regulated guanine nucleotide exchange factor 4 (EPAC2) (AID 1645884);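 further: nucleotide exchange releases bodipy-GDP from Rap1 and this lowers its fluorescence; on the % scale 0 is the no-effect control and ±100 the full control effect; nearly all actives have a fitted effect of over 65% in size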
Chain of Rap guanine nucleotide exchange factor 4 (Homo sapiens) (Q8WZA2 whole entry, looked up): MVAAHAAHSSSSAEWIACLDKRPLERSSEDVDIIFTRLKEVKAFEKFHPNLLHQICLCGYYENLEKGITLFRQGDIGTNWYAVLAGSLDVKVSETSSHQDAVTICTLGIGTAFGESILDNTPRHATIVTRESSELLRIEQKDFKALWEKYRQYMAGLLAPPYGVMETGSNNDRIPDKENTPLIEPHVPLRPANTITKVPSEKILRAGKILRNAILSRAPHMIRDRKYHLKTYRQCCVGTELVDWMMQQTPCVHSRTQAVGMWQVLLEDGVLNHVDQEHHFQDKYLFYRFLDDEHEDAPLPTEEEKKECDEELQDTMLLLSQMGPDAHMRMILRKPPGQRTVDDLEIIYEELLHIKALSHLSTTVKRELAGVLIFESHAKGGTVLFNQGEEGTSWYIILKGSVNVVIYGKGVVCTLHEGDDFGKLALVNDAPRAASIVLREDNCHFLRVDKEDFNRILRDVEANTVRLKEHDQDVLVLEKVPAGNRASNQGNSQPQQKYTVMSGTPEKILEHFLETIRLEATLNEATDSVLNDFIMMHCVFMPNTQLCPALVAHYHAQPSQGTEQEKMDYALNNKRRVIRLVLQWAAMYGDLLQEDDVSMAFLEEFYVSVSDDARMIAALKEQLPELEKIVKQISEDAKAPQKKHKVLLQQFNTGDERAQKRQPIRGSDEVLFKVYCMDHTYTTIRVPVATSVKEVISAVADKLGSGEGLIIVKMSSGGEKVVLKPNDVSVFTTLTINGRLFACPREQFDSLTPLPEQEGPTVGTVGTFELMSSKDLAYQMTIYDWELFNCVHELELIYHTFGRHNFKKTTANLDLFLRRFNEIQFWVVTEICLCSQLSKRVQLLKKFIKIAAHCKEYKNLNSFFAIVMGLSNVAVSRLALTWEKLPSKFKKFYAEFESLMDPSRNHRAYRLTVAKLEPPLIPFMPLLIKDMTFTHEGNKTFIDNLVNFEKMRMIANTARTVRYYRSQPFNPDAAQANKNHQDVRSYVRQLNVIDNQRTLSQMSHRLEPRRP

[3] = target: Rap guanine nucleotide exchange factor 4 (Homo sapiens) (UniProt Q8WZA2); assay: Confirmatory qHTS for antagonist of cAMP-regulated guanine nucleotide exchange factor 4 (EPAC2) (AID 1645885); further: nearly all actives have a fitted effect of over 25% in size; further: potency means the concentration at half of the fitted maximal effect; on activity change, negative = inhibition: on the % scale 0 is the no-effect control and ±100 the full control effect
[4] = target: Rap guanine nucleotide exchange factor 3 (Homo sapiens) (UniProt O95398); assay: Counterscreen qHTS for antagonist of cAMP-regulated guanine nucleotide exchange factor 3 (EPAC1) (AID 1645888);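 further: fluorescence loss as bound BODIPY-GDP is released from Rap1B; % of control where 0% means no effect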
Procedure, shortened: (§1)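 Rap1B-BODIPY-GDP 250 nM + GDP 50 uM; cpds 7-pt, final 9.74 nM–152 uM (activator mode) or from 7.32 nM upwards (inhibitor mode); RT; FI 480/540 nm at 5 and 30 min, then ± cAMP, reread.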

[5] = target: Rap guanine nucleotide exchange factor 3 (Homo sapiens) (UniProt O95398); assay: Counterscreen qHTS for agonist of cAMP-regulated guanine nucleotide exchange factor 3 (EPAC1) (AID 1645889); further: nearly all actives have a fitted effect of over 40% in size; further: potency means the concentration at half of the fitted maximal effect; on activation: % of control where 0% means no effect
Procedure, shortened: as §1

CC(C)C[C@H](NC(=O)C1(c2ccccc2)CCN(C(=O)OC(C)(C)C)CC1)C(=O)N1CCC[C@H]1C(=O)O
inactive: Potency [1] | Potency [2] | Potency [3] | Potency [4] | Potency [5]

CCOc1cc(/C=C/c2cc(C(=O)O)c3ccccc3n2)ccc1OC
inactive: Potency [1] | activation [2] -3.6% [at 17.1 µM, percent relative to cAMP agonist control] | Potency [3] | activity change, negative = inhibition [4] 8.54% [at 30.8 µM] | activation [5] 6.45% [at 30.8 µM]

CCc1ccc(N=Nc2ccc(O)c3[nH]cnc23)cc1
inactive: Potency [1] | Potency [2] | Potency [3] | Potency [4] | Potency [5]

CC1(Cc2ccccc2Cl)C(=O)Nc2c(Cl)cccc21 (stereo not given)
inactive: Potency [1] | activation [2] 10% [at 17.1 µM, percent relative to cAMP agonist control] | Potency [3] | activity change, negative = inhibition [4] -23.5% [at 30.8 µM] | activation [5] 5.68% [at 30.8 µM]

COc1ccc(S(=O)(=O)Nc2cc(SCC(=O)O)c(O)c3ccccc23)cc1
active: Potency [5] 56.2 µM
inactive: Potency [1] | Potency [2] | Potency [3] | Potency [4]

O=C(Cn1ncc(Cl)c(Cl)c1=O)NC(=O)NC1CCCCC1
inactive: Potency [1] | activation [2] 3.69% [at 17.1 µM, percent relative to cAMP agonist control] | Potency [3] | activity change, negative = inhibition [4] -1.53% [at 30.8 µM] | activation [5] 9.51% [at 30.8 µM]

CC(C)(C)c1ccc(C(=O)N/C(=C\c2cccc([N+](=O)[O-])c2)C(=O)Nc2cccc(C(=O)O)c2)cc1
inactive: Potency [1] | activation [2] 8.06% [at 17.1 µM, percent relative to cAMP agonist control] | Potency [3] | activity change, negative = inhibition [4] -17.2% [at 30.8 µM] | activation [5] 22.2% [at 30.8 µM]

COc1ccc(C(C#N)N2CCC(c3ccccc3)=N2)cc1 (stereo not given)
inactive: Potency [1] | Potency [2] | Potency [4] | Potency [5]
active: Potency [3] 7.57 µM

O=[N+]([O-])c1ccc(-n2nnnc2-c2ccccc2)c([N+](=O)[O-])c1
inactive: Potency [1] | Potency [2] | Potency [3] | Potency [4] | Potency [5]

O=C(O)c1ccc(N/N=C/c2cn(Cc3ccccc3F)c3ccccc23)cc1
inactive: Potency [1] | Potency [2] | Potency [3] | Potency [4] | Potency [5]

CNC(=S)N1CCc2cc(OC)c(OC)cc2C1COc1ccc(F)cc1 (stereo not given)
inactive: Potency [1] | activation [2] 0% [at 17.1 µM, percent relative to cAMP agonist control] | Potency [3] | activity change, negative = inhibition [4] -1.54% [at 30.8 µM] | activation [5] 46.8% [at 30.8 µM]

Cc1cc2nc(-c3ccc(SCc4ccccn4)nc3)[nH]c2cc1C
inactive: Potency [1] | activation [2] 4.1% [at 17.1 µM, percent relative to cAMP agonist control] | Potency [3] | activity change, negative = inhibition [4] 1.95% [at 30.8 µM] | activation [5] 19.2% [at 30.8 µM]

C=CCn1c(=NC(=O)c2sc3ccccc3c2Cl)sc2cc(S(N)(=O)=O)ccc21
inactive: Potency [1] | Potency [2] | Potency [3] | Potency [4] | Potency [5]

Cc1ccc(CN(C(=O)COc2cccc([N+](=O)[O-])c2)c2ccccn2)cc1
inactive: Potency [1] | Potency [2] | outcome [3] inactive [at 12.7 µM] | Potency [4] | Potency [5]

O=C(O)c1sccc1SCc1ccc(Cl)c(Cl)c1
inactive: Potency [1] | Potency [2] | Potency [3] | Potency [4] | Potency [5]

O=c1c2ccccc2nc(/C=C/c2cccnc2)n1Cc1ccccc1
inactive: Potency [1] | activation [2] 2.62% [at 17.1 µM, percent relative to cAMP agonist control] | Potency [3] | activity change, negative = inhibition [4] -16.6% [at 30.8 µM] | activation [5] 22.2% [at 30.8 µM]

Cc1c([N+](=O)[O-])cnc(Sc2ccccc2)c1[N+](=O)[O-]
inactive: Potency [1] | Potency [2] | Potency [3] | Potency [4] | Potency [5]

CC(C)Cn1nc(NS(=O)(=O)c2cccc3nonc23)c2cc3ccccc3nc21
inactive: Potency [1] | Potency [2] | Potency [3] | Potency [4] | Potency [5]

CC1CCc2[nH]c3ccc(C(=O)N4CCCC(C(F)(F)F)C4)cc3c2C1 (stereo not given)
inactive: Potency [1] | Potency [2] | Potency [3] | Potency [4] | Potency [5]

Cc1ccc(/C=N/N2CCN(Cc3cccc4ccccc34)CC2)o1
inactive: Potency [1] | Potency [2] | Potency [3] | Potency [4] | Potency [5]

O=[N+]([O-])CC(c1ccccc1)c1c[nH]c2ccccc12 (stereo not given)
inactive: Potency [1] | Potency [2] | Potency [4] | Potency [5]
active: Potency [3] 21.3 µM

O=[N+]([O-])c1cc(CN2CCN(c3cccc(C(F)(F)F)c3)CC2)c2cccnc2c1O
inactive: Potency [1] | Potency [2] | Potency [3] | Potency [4] | Potency [5]

CC(C)(C)NC(=O)C(c1ccc(C#N)cc1)n1c(=O)c(-c2ccco2)nc2ccccc21 (stereo not given)
inactive: Potency [1] | Potency [2] | Potency [3] | Potency [4] | Potency [5]

CC(=O)NC(C)(c1ccccc1)c1nc(-c2cccc(C(F)(F)F)c2)cs1 (stereo not given)
inactive: Potency [1] | Potency [2] | Potency [3] | Potency [4] | Potency [5]

CCCN(CCC)C(=O)Cn1c(=O)c2sccc2n2c(=S)sc(-c3ccccc3)c12
inactive: Potency [1] | activation [2] 2.59% [at 17.1 µM, percent relative to cAMP agonist control] | Potency [3] | activity change, negative = inhibition [4] -19.9% [at 30.8 µM] | activation [5] -0.211% [at 30.8 µM]

Cc1csc2c(=O)sc(NC(=O)c3cccs3)nc12
inactive: Potency [1] | Potency [2] | Potency [3] | Potency [4] | Potency [5]

Cc1ccccc1Cn1nnc2c(=O)[nH]c(C3CCCN(C(=O)c4ccc(C(C)(C)C)cc4)C3)nc21 (stereo not given)
inactive: Potency [1] | Potency [2] | Potency [3] | Potency [4] | Potency [5]

Cc1ccc(CN(C(=O)COc2cc(C)c(Cl)c(C)c2)c2ccccn2)o1
inactive: Potency [1] | Potency [2] | Potency [3] | Potency [4] | Potency [5]

CC(=O)c1c(C)[nH]c(C(=O)OCC(=O)c2ccc3c(c2)NC(=O)CO3)c1C
inactive: Potency [1] | Potency [2] | Potency [3] | Potency [4] | Potency [5]

C=CCc1ccccc1OCc1nc2ccccc2n1CC
inactive: Potency [1] | Potency [2] | Potency [3] | Potency [4] | Potency [5]

CCCOC(=O)c1c(NC(=O)C2C3C=CC(C3)C2C(=O)O)sc2c1CCC(C)C2 (stereo not given)
inactive: Potency [1] | activation [2] 8.63% [at 17.1 µM, percent relative to cAMP agonist control] | Potency [3] | activity change, negative = inhibition [4] 1.23% [at 30.8 µM] | activation [5] 40.1% [at 30.8 µM]

O=[N+]([O-])c1cc2oc3c(c2c(C=NCc2ccncc2)c1O)CCCC3
inactive: Potency [1] | activation [2] 1.74% [at 17.1 µM, percent relative to cAMP agonist control] | Potency [3] | activity change, negative = inhibition [4] -19.5% [at 30.8 µM] | activation [5] 15.1% [at 30.8 µM]

CC(C)CCNc1nc(-c2ccco2)c2c(c1C#N)CCCC2
inactive: Potency [1] | Potency [2] | Potency [3] | Potency [4] | Potency [5]

COC1=CC(=O)C(C2CC(=O)c3c(O)cc(O)cc3O2)=CC1=O (stereo not given)
inactive: Potency [1] | activation [2] 9.22% [at 17.1 µM, percent relative to cAMP agonist control] | Potency [3] | activity change, negative = inhibition [4] -16% [at 30.8 µM] | activation [5] 4.79% [at 30.8 µM]

CCOc1ncccc1C(=O)OC(C)C(=O)Nc1ccc(Cl)cn1 (stereo not given)
inactive: Potency [1] | activation [2] 7.63% [at 17.1 µM, percent relative to cAMP agonist control] | activity change, negative = inhibition [4] -16.3% [at 30.8 µM] | activation [5] 15.5% [at 30.8 µM]
active: Potency [3] 0.213 µM

CCOc1ccccc1Cn1c(=O)oc2ccc(C)cc21
inactive: Potency [1] | Potency [2] | Potency [3] | Potency [4] | Potency [5]

COCCn1c(SCC(=O)c2c(C)[nH]c3ccccc23)nc2cc(C(=O)NC(C)C)ccc2c1=O
inactive: Potency [1] | Potency [2] | Potency [3] | Potency [4] | Potency [5]

COc1ccc(OC)c(N2C(=O)[C@@H]3C(c4ccccc4Cl)=NO[C@@H]3C2=O)c1
active: Potency [3] 6.01 µM
inactive: Potency [1] | Potency [2] | Potency [4] | Potency [5]

Cc1cccc(NC(=O)c2ccc(-n3cncn3)c([N+](=O)[O-])c2)c1
inactive: Potency [1] | activation [2] 2.79% [at 17.1 µM, percent relative to cAMP agonist control] | Potency [3] | activity change, negative = inhibition [4] -21.4% [at 30.8 µM] | activation [5] 23.9% [at 30.8 µM]

COc1ccc(O)c(/C=N/NC(=O)c2ccc(N3CCCC3=O)cc2)c1
inactive: Potency [1] | Potency [2] | Potency [3] | Potency [4] | Potency [5]

C/C=C/c1cc(OC)c2c(c1)[C@H](C)[C@@H](c1ccc(O)c(OC)c1)O2
inactive: Potency [1] | Potency [2] | Potency [3] | Potency [4] | Potency [5]

C=CCn1cc(C(=O)N2CCc3ccccc3C2)c(=O)c2cc(S(=O)(=O)N(CC)CC)ccc21
inactive: Potency [1] | Potency [2] | Potency [3] | Potency [4] | Potency [5]
